In PubChem BioAssay AID2401 (Southern Research Specialized Biocontainment Screening …, 2010):
The campaign covered roughly 2,200 compounds. About 530 (24%) were called active. Only a sample is shown. Results with a measured potency or affinity are listed apart. A number with no mark means an inactive call.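 The calls were made as follows: active = inhibition above a set limit at one or more concentrations of the dose series; inactive = inhibition under that limit at every dose.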

Assay: S. Typhimurium nonspecific reporter signal inhibition – Salmonella Typhimurium, GFP fluorescence, counter-screen for PhoP regulon inhibitor project, dose response (AID 2401);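 also: S. typhimurium with Mg-insensitive nmpC-GFP reporter grown at 10 µM Mg2+; drop in reporter fluorescence reflects general culture growth inhibition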
Conditions: 4 h; series mostly up to 150 µM; inhibition: at the top concentration

SMILES	inhibition
CC(C)[C@@H]1CC[C@@H](C)C[C@H]1OC(=O)C[n+]1cc(-c2ccc(Cl)cc2)n2c1CCCCC2	22.9%
COc1ccc(-n2c(CNc3ccc(C)cc3)nnc2SCc2ccccc2)cc1	-8.88%
Cn1cc(-c2nnnn2-c2cccc(C(F)(F)F)c2)c(C(F)(F)F)n1	-2.59%
CCn1c(CNC(=O)c2cccc(C)c2)nc2ccccc21	11.2%
COc1ccccc1-c1c(C#N)c(N)nc2c1CCc1ccccc1-2	11.5%
O=c1cc(Cc2ccccc2)[nH]c(=S)[nH]1	33.4%
CCOC(=O)Cc1ccc(NS(=O)(=O)c2ccc(SC)cc2)cc1	-6.6%
NC1=NC(=Nc2cccc(Cl)c2)c2ccccc21	-26%
C#CCOc1ccc(/C=C2\SC(=S)N(Cc3cccnc3)C2=O)cc1	-13.1%
COCCNC(=O)c1ccc(C(=O)NCCOC)s1	10.3%
CC(Nc1ccc(Br)cn1)c1cc(Cl)ccc1O (centres undefined)	19.7%
COc1cc([N+](=O)[O-])cc(/C=N/NC(=O)c2cccnc2)c1O	-0.27%
COc1ccc(/C=N/NC(=O)c2ccc3c(c2)OCCO3)cc1[N+](=O)[O-]	21.9%
O=C(Nc1cc(C(F)(F)F)ccc1N1CCOCC1)c1ccc(Br)o1	-24.2%
Cc1nc(N2CCN(Cc3ccc4c(c3)OCO4)CC2)nc2c1C(=O)CC(c1ccco1)C2 (centres undefined)	5.75%
CC1CCN(S(=O)(=O)c2cccc(C(=O)N(C)C3CCS(=O)(=O)C3)c2)CC1 (centres undefined)	-5.63%
CN1c2ccccc2C(O)=C(C(=O)Nc2ccccc2)S1(=O)=O	-32.2%
O=C(N/N=C/c1ccc(F)cc1)c1cc(-c2ccco2)nc2ccccc12	7.96%
COC(=O)C1=C(C)N(C)C(=O)/C1=C\c1ccco1	-21.4%
O=C(COc1ccccc1)NC(=S)Nc1ccc2c3c(cccc13)CC2	-2.5%
Cc1ccc(C(=O)CSc2ncnc3sc4c(c23)CCCC4)cc1	-20.6%
COc1ccc(N2CCN(C(=O)CN(c3cccc(Br)c3)S(C)(=O)=O)CC2)cc1	-21.7%
O=C(/C=C/c1ccco1)Oc1cc(Br)cc(/C=N/NC(=O)c2ccccc2O)c1	17.5%

SMILES	inhibition
CCN1CCN(C(=O)c2ccc3c(=O)n(Cc4ccccc4OC)c(=S)[nH]c3c2)CC1	-4.23%
Cc1cc(C)nc(Nc2ccc(N3CCCC3)cc2)n1	32.9%
O=C(NCCc1ccccc1)c1ccc2nc(-c3ccco3)c(-c3ccco3)nc2c1	-46.4%
Clc1ccc(OCCn2ccnc2)c(Br)c1	18.4%
O=C(NC1CCN(C(=O)N2c3ccccc3Sc3ccccc32)CC1)c1ccco1	8.29%
CCn1c2ccccc2c2cc(C3N=C(N)Nc4nc5ccccc5n43)ccc21 (centres undefined)	-8.32%
O=C(CN1CCN(c2ccccn2)CC1)Nc1ccc(Oc2ccccc2)cc1	-14.2%
COc1ccc(OC)c(C2=Nn3c(nnc3-c3cc(OC)c(OC)c(OC)c3)SC2)c1	-10.9%
O=C1CCCc2nc(N3CCN(Cc4ccccc4)CC3)ncc21	13.7%
COc1ccc(Nc2sc(C(=O)Nc3cccc(Cl)c3)c(N)c2C(=O)Nc2ccccc2OC)cc1	5.71%
O=S(=O)(c1ccc(F)c2ccccc12)N1CCCCC1	-2.06%
Cn1ccnc1SCC(=O)Nc1sccc1C#N	-22%
Cn1cc(C(CC(=O)O)C(=O)O)c2ccccc21 (centres undefined)	-32.7%
c1ccc2c(N3CCCCCC3)nc(-c3ccncc3)nc2c1	9.59%
CCOC(=O)c1cnc2ccc(OCC)cc2c1N1CCN(c2ccccc2)CC1	-17.9%
Cc1ccc(NC(=O)CCCSc2nc3ccccc3[nH]2)cc1	13.2%
CCN(CCO)Cc1csc2ccccc12	12%
CC(C)CCNC(=O)C12CN(Cc3ccccc3)CC1C(c1cccc([N+](=O)[O-])c1)=NO2 (centres undefined)	-30.9%
CCCn1c(NCc2c[nH]c3ccccc23)nc2ccccc21	-21.9%
COc1ccc(-c2cc(C(=O)Nc3ccc(S(=O)(=O)Nc4ncccn4)cc3)c3ccccc3n2)cc1	-23.9%
Nc1nc(C2CCCCC2)cs1	-27.9%
Clc1ccc(-n2ncc3c(NCc4cccs4)ncnc32)cc1	-7.96%
CC(C)Cc1nc2ccc(N)cc2[nH]1	-29.5%

SMILES	inhibition
COc1cccc(-c2nnc3sc(-c4ccc(C)cc4)nn23)c1	-21.6%
Cc1nc2c(C(=O)NCCC(C)C)c[nH]n2c(=O)c1Cc1ccccc1F	-6.91%
CC(C)(C)NC(=O)CSc1nnc(-c2ccncc2)o1	-18.5%
CCCCCCC(=O)N(O)C1CC(=O)N(c2ccc(C)cc2)C1=O (centres undefined)	-0.7%
O=C(c1ccco1)[C@@H]1[C@@H]2C(=O)N(c3ccc(F)cc3)C(=O)[C@@H]2[C@H]2C=Cc3ccccc3N21	30.5%
CCC(=O)NC1=C(NC(C)c2ccccc2)C(=O)c2ccccc2C1=O (centres undefined)	-23.7%
O=S(=O)(c1ccc(NC(=S)Nc2ccc3c(c2)OCO3)cc1)N1CCOCC1	-22.1%
Nc1ccc(N(c2ccccc2)c2ccc(N)cc2)cc1	12.5%
CSc1nsc(SCC(=O)Nc2ccc(C(C)=O)cc2)n1	-12.8%
O=C(Cc1cccs1)N(c1ccccc1)C1C=CS(=O)(=O)C1 (centres undefined)	-20.5%
O=C(OCC(=O)c1ccc(S(=O)(=O)N2CCCC2)cc1)C1=COCCO1	22.7%
NNC(=S)Nc1ccc(Cl)cc1	10.3%
COc1ccc2cc(C#N)c(NC(C)C)nc2c1	-8.85%
NC(=S)c1cc2ccc(O)cc2oc1=O	30.4%
Cc1ccc(NC(=S)NCCc2ccccc2)c(C)c1	-16.9%
CNC(=O)CSc1nnc(-c2cccnc2)n1CCc1ccccc1	0.94%
COc1nc(N(c2ccccc2)c2ccccc2)nc(-n2ccnc2)n1	-6.59%
COc1cc(CNc2ccc(CNc3ncn[nH]3)cc2)ccc1OCc1ccccc1	-34.7%
CCc1cccc(NC(=O)CCCSc2nc3ccccc3[nH]2)c1	14.9%
O=C1c2ccccc2C(=O)N1Cc1nc(-c2ccccn2)no1	-21.6%
CC(C)Nc1cc(C(F)(F)F)nc(-c2ccccn2)n1	-23.6%
S=c1nc(-c2ccccc2)oc2c1CCCC2	23%
c1ccc(-c2ncnc3nc4n(c23)CCC4)cc1	-18.3%

SMILES	inhibition
O=C(Nc1cccc2ccccc12)OC1C=CS(=O)(=O)C1 (centres undefined)	12.5%
Cc1cccc(-n2c(SCC(N)=O)nc3c(c2=O)C2(CCCC2)Cc2ccccc2-3)c1	0.99%
COc1ccc(Nc2nc(-c3cccc([N+](=O)[O-])c3)nc3ccccc23)cc1	-12.1%
C=CCSc1nnc(-c2ccc(Cl)cc2Cl)o1	-25.1%
c1ccc(-c2nnc(SCCC3OCCCO3)o2)cc1	-18.6%
COc1ccc(S(=O)(=O)n2nc(OC(=O)c3ccccc3Br)cc2N)cc1	10.2%
CCC(=O)c1ccc(OCC(O)CNCc2ccc(F)cc2)cc1 (centres undefined)	11.7%
COc1ccc(N(C(=O)CCl)C(C(=O)NCCc2ccccc2)c2cccs2)cc1 (centres undefined)	-12%
COc1cccc(OCC(O)CN2CCN(c3ccccn3)CC2)c1 (centres undefined)	-25.8%
COc1ccc(NC2=Nc3cccc4cccc2c34)cc1	-15.2%
COc1ccc(C2=C(Nc3ccc(C)cc3)c3ccccc3C2=O)cc1	9.64%
Cc1cc(Nc2ccccc2)nc2cc(O)ccc12	6.85%
Cc1cc(=O)oc2cc(OCC(O)CN3CCc4ccccc4C3)ccc12 (centres undefined)	32.7%
C=CCN(C(=O)c1cccc(S(=O)(=O)N2CCN(C)CC2)c1)c1nc(-c2ccccc2)cs1	-26.1%
O=C(O)CCc1nnc2n(Cc3ccc(F)cc3)c(=O)c3ccccc3n12	-24.6%
Cc1nc(-c2ccccn2)sc1C(=O)Nc1ccc(F)cc1F	-20.9%
CN(C(=O)/C=C/c1ccccc1)C1CCS(=O)(=O)C1 (centres undefined)	-30.1%
COc1ccccc1N1CCN(c2ccc(-c3ccccc3)nn2)CC1	-12.4%
COc1cc(CNCc2ccccn2)ccc1OCC(=O)NC(C)(C)C	-7.95%
Cc1ccc(NS(=O)(=O)c2ccccc2)c2c1CC(C)(C)O2	-20.3%
Cc1cc(C)nc(N(C#N)C(C)C(=O)N(C)C)n1 (centres undefined)	-20.3%
Cc1cc2cc(CCNC(=O)c3cccs3)c(=O)[nH]c2cc1C	1.29%
Cc1ccc(C(=O)Nc2ccccc2C(N)=O)o1	4.25%

SMILES	inhibition
COc1cccc(Cn2cnc3c(NS(=O)(=O)c4cccc(Cl)c4Cl)c(C)c(C)cc32)c1	19.3%
CC(C)(C)c1ccc(NC(=O)COC(=O)c2ccc([N+](=O)[O-])s2)cc1	34%
Cc1[nH]c2ccccc2c1C(=O)CN1CCSCC1	-12.8%
Cc1cc(=O)oc(C)c1C(=O)NCc1cccnc1	-5.26%
Cc1nn(CCOc2ccccc2)c(=O)n1-c1ccc(F)cc1	-24.6%
Cc1cccc(OCC(=O)NNc2c3ccccc3nc3ccccc23)c1	-23.7%
Cc1cccc(NC(=O)Cn2c(/C=C/c3ccccc3)nc3ccccc32)c1	-18%
O=C(NCc1ccco1)c1c2c(nc3ccccc13)CCC2	-4.54%
Cc1ccc(C(=O)NNc2c3ccccc3nc3ccccc23)cc1	-21.8%
Cc1ccc(CSCc2nc3ccccc3[nH]2)cc1	19.2%
Cc1ccccc1NC(=O)c1sc2nc3c(c(-c4ccco4)c2c1N)CCC3	-7.73%
Cn1c(-c2ccc3c(c2)OCO3)cnc1NCc1cccc(Cl)c1	1.41%
CC(=O)c1c(C)n([O-])c2ccccc2[n+]1=O	26.2%
COC(=O)c1sccc1NC(=O)C1C2C=CC(O2)C1C(=O)O (centres undefined)	24.6%
COC(=O)c1ccc2nc(C(F)(F)F)[nH]c2c1	3.54%
N#CCCN(C(=O)CN1C(=O)NC2(CCCC2)C1=O)c1ccccc1F	-3.96%
O=C1C(Nc2ccccc2)=C/C(=N/S(=O)(=O)c2cccs2)c2ccccc21	21.1%
COc1cc(C=O)ccc1OCCCOc1ccccc1[N+](=O)[O-]	4.63%
Cc1snc(S(=O)(=O)/C(C#N)=N\Nc2ccccc2)c1C#N	-6.54%
Cc1ccsc1C=Nc1ccc(O)cc1	-36.1%
C(=Nc1ccc(Nc2ccccc2)cc1)c1ccc2ccccc2c1	-4.57%
Cc1nnc(NC(=O)CSc2ncnc3scc(-c4ccccc4)c23)s1	-33.5%
